Source: PubChem BioAssay (NCI)
This is part of a sample that, as a whole, favours compounds with a hit. Of some 79,000 tested, about 15% had one in any assay. Values without a mark were called inactive. Active and inactive are the calls of the source. Cut-off read from the data, not from the text of the source: active = growth inhibition above about 70%; inactive = the rest.

What was measured:
[1] = NCI Yeast Anticancer Drug Screen. Data for the rad50 strain (AID 155);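 note: 0% = growth of vehicle-only cultures of the same strain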; settings: S. cerevisiae rad50 strain growth inhibition, stronger effect = higher value
In short: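 Growth of the mutant yeast was measured after compound exposure and referenced to vehicle-treated cultures.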

[2] = NCI Yeast Anticancer Drug Screen. Data for the mec2-1 strain (AID 157); settings: S. cerevisiae mec2-1 strain, stronger effect = higher value
In short: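 Cells of the genetically defined mec2-1 yeast strain are incubated with test compound. Inhibition of growth is calculated against vehicle-treated controls.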

[3] = NCI Yeast Anticancer Drug Screen. Data for the sgs1 mgt1 strain (AID 161);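 note: 0% = growth of cultures given vehicle only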; settings: S. cerevisiae sgs1 mgt1 strain, stronger effect = higher value
In short: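 Test agents were incubated with a DNA-repair-mutant yeast strain. Growth was then read and compared against vehicle-treated controls.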

[4] = NCI Yeast Anticancer Drug Screen. Data for the cln2 rad14 strain (AID 165);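 note: 0% = growth equal to vehicle treated cultures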; settings: S. cerevisiae cln2 rad14 strain, stronger effect = higher value
In short: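 The screen exposed genetically defined yeast (cln2 rad14) to test compounds and scored growth inhibition relative to vehicle-treated controls.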

[5] = NCI Yeast Anticancer Drug Screen. Data for the bub3 strain (AID 167); settings: S. cerevisiae bub3 mutant strain, stronger effect = higher value
In short: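 Whole-cell yeast assay. The mutant strain was incubated with compounds, and growth inhibition was determined by comparison with vehicle-treated cells.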

[6] = NCI Yeast Anticancer Drug Screen. Data for the mlh1 rad18 strain (AID 175); settings: S. cerevisiae mlh1 rad18 strain growth inhibition, stronger effect = higher value
In short: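 Compound-treated yeast growth, normalised to vehicle controls. Strain bears defined DNA repair mutations.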

[7] = at 5.0 µM (retest, dose inferred, filed as 0.5)
[8] = at 50.0 µM (retest, dose inferred, filed as 5.0)

For `C/C=C(/CN/C(=C\[N+](=O)[O-])c1ccccc1)c1ccccc1`, the growth inhibition [1, 7] was 0%, the growth inhibition [1, 8] was 87% (active) and the growth inhibition ([1]; at 50.0 µM) was 96.5% (active). The growth inhibition [2, 7] was -4%, the growth inhibition [2, 8] was 86% (active) and the growth inhibition ([2]; at 50.0 µM) was 95% (active). The growth inhibition [3, 7] was 0%, the growth inhibition [3, 8] was 79% (active) and the growth inhibition ([3]; at 50.0 µM) was 94.3% (active). The growth inhibition [4, 7] was -1%, the growth inhibition [4, 8] was 37% and the growth inhibition ([4]; at 50.0 µM) was 75.2% (active). For the same compound, the growth inhibition [5, 7] was 8%, the growth inhibition [5, 8] was 74% (active) and the growth inhibition ([5]; at 50.0 µM) was 92.7% (active). The growth inhibition [6, 7] was -8%, the growth inhibition [6, 8] was 84% (active) and the growth inhibition ([6]; at 50.0 µM) was 95.5% (active).

For `NC(=S)N/N=C/c1ccc(Cl)s1`, the growth inhibition [1, 7] was -5%, the growth inhibition [1, 8] was 80% (active) and the growth inhibition ([1]; at 50.0 µM) was 87.2% (active). The growth inhibition [2, 7] was -8%, the growth inhibition [2, 8] was 29% and the growth inhibition ([2]; at 50.0 µM) was 47.5%. For the same compound, the growth inhibition [3, 7] was -5%, the growth inhibition [3, 8] was 36% and the growth inhibition ([3]; at 50.0 µM) was 67.6%. The growth inhibition [4, 7] was -17%, the growth inhibition [4, 8] was 9% and the growth inhibition ([4]; at 50.0 µM) was 11.7%. For the same compound, the growth inhibition [5, 7] was -5%, the growth inhibition [5, 8] was 62% and the growth inhibition ([5]; at 50.0 µM) was 57.5%. For the same compound, the growth inhibition [6, 7] was -6%, the growth inhibition [6, 8] was 44% and the growth inhibition ([6]; at 50.0 µM) was 87% (active).

With `COC(=O)C(C#N)=C(SC)SC` the growth inhibition [1, 7] was 7%, the growth inhibition [1, 8] was 99% (active) and the growth inhibition ([1]; at 50.0 µM) was 99.3% (active). The growth inhibition [2, 7] was 4%, the growth inhibition [2, 8] was 99% (active) and the growth inhibition ([2]; at 50.0 µM) was 98.2% (active). The growth inhibition [3, 7] was 17%, the growth inhibition [3, 8] was 99% (active) and the growth inhibition ([3]; at 50.0 µM) was 99.5% (active). The growth inhibition [4, 7] was -3%, the growth inhibition [4, 8] was 98% (active) and the growth inhibition ([4]; at 50.0 µM) was 95.2% (active). For the same compound, the growth inhibition [5, 7] was 1%, the growth inhibition [5, 8] was 99% (active) and the growth inhibition ([5]; at 50.0 µM) was 98.9% (active). For the same compound, the growth inhibition [6, 7] was 41%, the growth inhibition [6, 8] was 99% (active) and the growth inhibition ([6]; at 50.0 µM) was 99.1% (active).

In the case of `Cc1cc([N+](=O)[O-])cc(Cl)c1O`, the growth inhibition [1, 7] is reported as -21%, the growth inhibition [1, 8] is reported as 51% and the growth inhibition ([1]; at 50.0 µM) is reported as 79.1% (active). The growth inhibition [2, 7] was -6%, the growth inhibition [2, 8] was 79% (active) and the growth inhibition ([2]; at 50.0 µM) was 88.3% (active). For the same compound, the growth inhibition [3, 7] was -4%, the growth inhibition [3, 8] was 87% (active) and the growth inhibition ([3]; at 50.0 µM) was 88% (active). The growth inhibition [4, 7] was 7%, the growth inhibition [4, 8] was 69% and the growth inhibition ([4]; at 50.0 µM) was 85.2% (active). The growth inhibition [5, 7] was -21%, the growth inhibition [5, 8] was 66% and the growth inhibition ([5]; at 50.0 µM) was 82.3% (active). For the same compound, the growth inhibition [6, 7] was -58%, the growth inhibition [6, 8] was 64% and the growth inhibition ([6]; at 50.0 µM) was 80% (active).

In the case of `O=C(O)/C(=C/c1c(O)ccc2ccccc12)c1csc(-c2nc(/C(=C\c3c(O)ccc4ccccc34)C(=O)O)cs2)n1`, the growth inhibition [1, 7] is reported as 74% (active), the growth inhibition [1, 8] is reported as 74% (active) and the growth inhibition ([1]; at 50.0 µM) is reported as 89.6% (active). For the same compound, the growth inhibition [2, 7] was 48%, the growth inhibition [2, 8] was 48% and the growth inhibition ([2]; at 50.0 µM) was 92% (active). The growth inhibition [3, 7] was 74% (active), the growth inhibition [3, 8] was 74% (active) and the growth inhibition ([3]; at 50.0 µM) was 92% (active). The growth inhibition [4, 7] was 46%, the growth inhibition [4, 8] was 46% and the growth inhibition ([4]; at 50.0 µM) was 90% (active). The growth inhibition [5, 7] was 49%, the growth inhibition [5, 8] was 49% and the growth inhibition ([5]; at 50.0 µM) was 90.2% (active). For the same compound, the growth inhibition [6, 7] was 68%, the growth inhibition [6, 8] was 68% and the growth inhibition ([6]; at 50.0 µM) was 88% (active).

Compound `O=S1(=O)CS(=O)(=O)OCCCO1` has a growth inhibition [1, 7] of 10%, a growth inhibition [1, 8] of 10% and a growth inhibition ([1]; at 50.0 µM) of -15.7%. For the same compound, the growth inhibition [2, 7] was 8%, the growth inhibition [2, 8] was 8% and the growth inhibition ([2]; at 50.0 µM) was -32.8%. The growth inhibition [3, 7] was 7%, the growth inhibition [3, 8] was 15% and the growth inhibition ([3]; at 50.0 µM) was -23.4%. The growth inhibition [4, 7] was 12%, the growth inhibition [4, 8] was 9% and the growth inhibition ([4]; at 50.0 µM) was -9.45%. It also gave a growth inhibition [5, 7] of 7%, a growth inhibition [5, 8] of 7% and a growth inhibition ([5]; at 50.0 µM) of -30.1%. It also gave a growth inhibition [6, 7] of 11%, a growth inhibition [6, 8] of 16% and a growth inhibition ([6]; at 50.0 µM) of -59.5%.

With `N=C(/C(=C/c1ccccc1)c1ccccc1)c1ccccc1` the growth inhibition [1, 7] was 5%, the growth inhibition [1, 8] was 78% (active) and the growth inhibition ([1]; at 50.0 µM) was 97.6% (active). For the same compound, the growth inhibition [2, 7] was 8%, the growth inhibition [2, 8] was 76% (active) and the growth inhibition ([2]; at 50.0 µM) was 98.8% (active). The growth inhibition [3, 7] was 6%, the growth inhibition [3, 8] was 98% (active) and the growth inhibition ([3]; at 50.0 µM) was 98.5% (active). The growth inhibition [4, 7] was -4%, the growth inhibition [4, 8] was 97% (active) and the growth inhibition ([4]; at 50.0 µM) was 97.8% (active). The growth inhibition [5, 7] was 25%, the growth inhibition [5, 8] was 98% (active) and the growth inhibition ([5]; at 50.0 µM) was 98.7% (active). The growth inhibition [6, 7] was 5%, the growth inhibition [6, 8] was 98% (active) and the growth inhibition ([6]; at 50.0 µM) was 97.9% (active).

With `N#CC1C(=O)SC2c3ccccc3C(=O)c3ccccc3C12` (stereo not given) the growth inhibition [1, 7] was -3%, the growth inhibition [1, 8] was 51% and the growth inhibition ([1]; at 50.0 µM) was 63.8%. The growth inhibition [2, 7] was -28%, the growth inhibition [2, 8] was -4% and the growth inhibition ([2]; at 50.0 µM) was 0.05%. For the same compound, the growth inhibition [3, 7] was -6%, the growth inhibition [3, 8] was 5% and the growth inhibition ([3]; at 50.0 µM) was 38%. The growth inhibition [4, 7] was 6%, the growth inhibition [4, 8] was 36% and the growth inhibition ([4]; at 50.0 µM) was 42.6%. It also gave a growth inhibition [5, 7] of -8%, a growth inhibition [5, 8] of 27% and a growth inhibition ([5]; at 50.0 µM) of 32.8%. For the same compound, the growth inhibition [6, 7] was -8%, the growth inhibition [6, 8] was 58% and the growth inhibition ([6]; at 50.0 µM) was 69.8%.

For `Nc1ccccc1SCc1csc(-c2ccc(Cl)cc2)n1`, the growth inhibition [1, 7] was -4%, the growth inhibition [1, 8] was 98% (active) and the growth inhibition ([1]; at 50.0 µM) was 97.9% (active). The growth inhibition [2, 7] was -3%, the growth inhibition [2, 8] was 98% (active) and the growth inhibition ([2]; at 50.0 µM) was 97.3% (active). For the same compound, the growth inhibition [3, 7] was 2%, the growth inhibition [3, 8] was 98% (active) and the growth inhibition ([3]; at 50.0 µM) was 98.5% (active). The growth inhibition [4, 7] was -10%, the growth inhibition [4, 8] was 97% (active) and the growth inhibition ([4]; at 50.0 µM) was 97.2% (active). The growth inhibition [5, 7] was 2%, the growth inhibition [5, 8] was 98% (active) and the growth inhibition ([5]; at 50.0 µM) was 97.1% (active). For the same compound, the growth inhibition [6, 7] was 2%, the growth inhibition [6, 8] was 98% (active) and the growth inhibition ([6]; at 50.0 µM) was 97.6% (active).

With `O=C(O)C(Br)C(Br)c1ccccc1[N+](=O)[O-]` (stereo not given) the growth inhibition [1, 7] was 15%, the growth inhibition [1, 8] was 81% (active) and the growth inhibition ([1]; at 50.0 µM) was 96.5% (active). For the same compound, the growth inhibition [2, 7] was 8%, the growth inhibition [2, 8] was 60% and the growth inhibition ([2]; at 50.0 µM) was 89% (active). The growth inhibition [3, 7] was 20%, the growth inhibition [3, 8] was 79% (active) and the growth inhibition ([3]; at 50.0 µM) was 95% (active). For the same compound, the growth inhibition [4, 7] was 21%, the growth inhibition [4, 8] was 72% (active) and the growth inhibition ([4]; at 50.0 µM) was 77.2% (active). The growth inhibition [5, 7] was 3%, the growth inhibition [5, 8] was 79% (active) and the growth inhibition ([5]; at 50.0 µM) was 96% (active). For the same compound, the growth inhibition [6, 7] was 11%, the growth inhibition [6, 8] was 85% (active) and the growth inhibition ([6]; at 50.0 µM) was 92% (active).
